Screens (PubChem BioAssay)
KCNQ2 inh – inhibitors of rat KCNQ2 potassium channel. O88943. CHO-K1 KCNQ2, FluxOR thallium flux, 20 min; stronger effect = lower value. B-score at 10 µM. actives 1.1% (n = 310,000). AID 2156;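 active means fluorescence ratio B-score at most minus 3 library SDs, with starting brightness B-score within 2 library SDs, cut at about -5.5 in these data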
KCNQ2 enhance – KCNQ2 (rat) channel potentiation. O88943. CHO-K1 KCNQ2, FluxOR thallium flux fluorescence; stronger effect = higher value. B-score at 10 µM. actives 0.54% (n = 310,000). AID 2239;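 active means fluorescence ratio B-score at least 3 SD of library B-scores, with initial fluorescence B-score within 3 of them, cut at about 5.3 in these data; same plate scores as AID 2156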;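 further: B-score of peak minus minimum over baseline fluorescence ratio after K+ and Tl+ stimulus; positive B-score means potentiation of KCNQ2 with more thallium influx and brighter signal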
Kir21 conf inh – confirmation of mouse Kir2.1 potassium channel inhibitors; shares compounds with KCNQ2 enhance; Kir2.1-expressing cells, FluxOR thallium flux fluorescence; stronger effect = lower value; Tl flux remaining, % of negative control (stronger effect = lower value), % at 10 µM; actives 41% (n = 2,300);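 active means Primary-screen hit whose thallium flux fell at least 3 control SD below untreated wells in both duplicates, with normal baseline fluorescence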
Target sequence (P35561 whole entry, looked up): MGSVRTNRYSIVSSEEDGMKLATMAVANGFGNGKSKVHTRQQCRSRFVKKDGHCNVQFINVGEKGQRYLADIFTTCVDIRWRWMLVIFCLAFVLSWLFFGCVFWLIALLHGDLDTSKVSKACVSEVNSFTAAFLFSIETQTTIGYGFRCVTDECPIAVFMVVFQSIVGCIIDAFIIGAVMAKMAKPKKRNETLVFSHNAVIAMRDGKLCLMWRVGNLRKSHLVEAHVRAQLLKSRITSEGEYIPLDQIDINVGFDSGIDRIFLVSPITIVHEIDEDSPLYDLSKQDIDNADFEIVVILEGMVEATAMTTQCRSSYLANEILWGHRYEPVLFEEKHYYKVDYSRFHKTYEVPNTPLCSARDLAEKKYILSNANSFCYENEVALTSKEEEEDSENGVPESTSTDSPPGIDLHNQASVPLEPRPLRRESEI
HEK293 ctr – parental HEK293 activity in Kir2.1 inhibitor counter-screen | shares compounds with KCNQ2 enhance | actives 19% (n = 2,300) | AID 2105 | FluxOR signal as % of negative control (100 = no effect), % at 10 µM | parental HEK293 cells, FluxOR thallium flux fluorescence; 0% = unstimulated blank wells;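 active means dye signal at least 3 control SD above or below untreated wells in both duplicates, raw fluorescence within 3, either direction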;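 further: percent is based on the flux ratio of peak minus minimum fluorescence over baseline F0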
CHO-K1 Tl ctr – counter-screen for KCNQ2 potentiators: effect in parental CHO-K1 cells; shares compounds with KCNQ2 enhance; FluxOR thallium flux fluorescence; zero = vehicle mean+3SD, 100% = vehicle-minus-blank window; activity increase over 3SD of controls, % at 10 µM; actives 43% (n = 1,200); AID 2282;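 active means signal rise of at least 3 SD above the untreated control mean, in both duplicate wells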;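 further: counter screen of KCNQ2 potentiator hits so any rise reflects channel-independent effects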
KCNQ1 sel pot – tests whether KCNQ2 potentiators also act on human KCNQ1; shares compounds with KCNQ2 enhance; CHO KCNQ1 stable, FluxOR thallium flux fluorescence; beyond 3SD, as % of vehicle-control signal; activation over 3SD threshold, % at 10 µM; actives 28% (n = 1,200);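 active means fluorescence ratio rise of at least 3 SD of vehicle wells above their mean, in both replicate wells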
KCNQ2 pot confirm – rat KCNQ2 channel potentiator confirmation; shares compounds with KCNQ2 enhance; CHO-KCNQ2 cells, FluxOR thallium flux fluorescence; potentiation, less the hit threshold, % at 10 µM; actives 68% (n = 1,200);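 active means fluorescence ratio rising 3 SD or more over the vehicle control mean in both replicates, plus primary screen hit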;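 further: peak minus minimum thallium fluorescence divided by baseline after K/Tl stimulus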
Kir2-1 sel – mouse Kir2.1 off-target activity of KCNQ2 potentiators | shares compounds with KCNQ2 enhance | HEK293 Kir2.1, FluxOR thallium flux fluorescence | activity over 3SD threshold, % at 10 µM | actives 2% (n = 1,200) | AID 2345;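 active means fluorescence ratio rise of at least 3 SD above the vehicle-control mean, seen in both replicates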
KCNQ2 W236L pot – rat KCNQ2 W236L mutant potentiation by KCNQ2 potentiators; current increase over 3SD of negative controls (%), stronger effect = higher value, % at 25 µM; AID 2558; CHO KCNQ2-W236L, automated patch clamp current; shares compounds with KCNQ2 enhance; actives 10% (n = 940);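 active means current increase at least 3 SD of the untreated controls above them in both duplicate recordings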
Numbers stand for hits; i = inactive; nt = no result given; ! = not active in a repeat. Hits are enriched below; roughly 1.6% of the tested compounds scored in any of these assays.

SMILES | KCNQ2 inh | KCNQ2 enhance | Kir21 conf inh | HEK293 ctr | others
COc1cc(C2NC(=S)NC(C)=C2C(=O)Nc2cc(C)cc(C)c2)ccc1O (configuration not stated) | i | nt | nt | nt
CCOC(=O)CSc1nc(=O)n2cccc(C)c2n1 | i | nt | nt | nt
Cc1cc(C)c(C)c(S(=O)(=O)NCc2ccco2)c1C | i | nt | 54% | i
COc1cccc(NC(=O)NCCCSC2CCCCC2)c1 | i | 6.5 | i | i | CHO-K1 Tl ctr=i;KCNQ1 sel pot=i;KCNQ2 pot confirm=13;Kir2-1 sel=i;KCNQ2 W236L pot=i
O=C(c1cc(-c2cccnc2)nc2ccccc12)N1CCCc2ccccc21 | i | nt | nt | nt
Brc1nnc2n1-c1ccccc1Sc1ccccc1-2 | i | i | 28% | 66%
COc1cccc2sc(Nc3nnc(-c4cccs4)o3)nc12 | i | 10.4 | i | 350.0% | CHO-K1 Tl ctr=80.4;KCNQ1 sel pot=i;KCNQ2 pot confirm=50.3;Kir2-1 sel=i;KCNQ2 W236L pot=i
CC1CCCCC1NC(=S)NC(=O)c1sc2ccccc2c1Cl (configuration not stated) | i | i | nt | nt
Nc1c(Cl)cc(-c2csc(N3CCCC3c3nc4cc(Cl)c(N5CCCCC5)cc4n3CCCO)n2)cc1Cl (configuration not stated) | i | 20 | i | i | CHO-K1 Tl ctr=i;KCNQ1 sel pot=i;KCNQ2 pot confirm=38;Kir2-1 sel=i;KCNQ2 W236L pot=i
CCn1c(=O)c(-c2cc(=O)[nH][nH]2)c(O)c2ccccc21 | i | nt | nt | nt
O=C(NCc1cccnc1)Nc1cccc(C(F)(F)F)c1 | i | i | nt | nt
O=C(NCc1ccc2c(c1)CCO2)Nc1cccc(C(F)(F)F)c1 | i | 7.1 | i | i | CHO-K1 Tl ctr=3.1;KCNQ1 sel pot=20;KCNQ2 pot confirm=25;Kir2-1 sel=i;KCNQ2 W236L pot=i
CN(C)CCc1cc2c(c3c1ccc1ccccc13)OCO2 | i | nt | 16% | i
CCOc1cccc(NC(=O)C2CC(=O)N(C)C(=Nc3cccc(F)c3)S2)c1 (configuration not stated) | i | 6.5 | i | i | CHO-K1 Tl ctr=i;KCNQ1 sel pot=i;KCNQ2 pot confirm=i;Kir2-1 sel=i
COc1ccc(-c2ccnc(SCC(=O)c3ccc(OC)c(OC)c3)n2)cc1 | i | i | nt | nt
CCCCN(C(=O)CSCC(=O)Nc1ccc(OC)cc1)c1c(N)n(Cc2ccccc2)c(=O)[nH]c1=O | i | i | nt | nt
CCc1nc2sc3c(c2c(=O)n1NC(=O)CCl)CCCC3 | i | 5.7 | i | i | CHO-K1 Tl ctr=i;KCNQ1 sel pot=i;KCNQ2 pot confirm=i;Kir2-1 sel=i;KCNQ2 W236L pot=i
O=C(CN1CCCc2ccccc21)NCCc1ccc(F)cc1 | i | nt | 46% | i
O=C(COc1ccc(F)cc1)N1c2ccccc2CCc2ccccc21 | i | nt | nt | nt
O=C(/C=C/c1ccc([N+](=O)[O-])cc1)OCC(=O)N1c2ccccc2Sc2ccccc21 | i | nt | nt | nt
CCCCCOc1ccc(Br)cc1CSC(=N)N | i | nt | i | i
CCOc1ccc(NC(=O)C2CC3CCC2C3)cc1 (configuration not stated) | i | i | nt | nt
CN1CCN(C(=O)/C(=C\c2ccccc2)c2ccccc2)CC1 | i | i | nt | nt
O=C(NCc1ccccc1)C(c1ccccc1)N(Cc1cccs1)C(=O)c1cnccn1 (configuration not stated) | i | nt | nt | nt
CCN(CC)S(=O)(=O)c1ccc2c(c1)N(CC(=O)NCCN1CCOCC1)C(=O)CO2 | i | i | nt | nt
SMILES | KCNQ2 inh | KCNQ2 enhance | Kir21 conf inh | HEK293 ctr | others
O=C(Nc1ccc(F)cc1)C1CC2CCC1C2 (configuration not stated) | i | i | nt | nt
CC1CCN(CC(=O)Nc2ccc(N3CCCCCC3)cc2)CC1 | i | 5.9 | nt | nt | CHO-K1 Tl ctr=7.2;KCNQ1 sel pot=i;KCNQ2 pot confirm=i;Kir2-1 sel=i
CC(C)NC(=O)CSc1nc2ccccc2n1CC(=O)N(C(C)C)C(C)C | i | i | nt | nt
Cn1cnc([N+](=O)[O-])c1S(=O)(=O)c1ccc(Cl)cc1 | i | nt | 70% | 68%
O=C1NCC(O)=C1C=Nc1ccccc1O | i | nt | nt | nt
OCc1cc(C(O)CNCCCCCCOCCCCc2ccccc2)ccc1O (configuration not stated) | i | i | 31.5% | i
CCOC(=O)c1c(N)sc2c(OCC)c(Br)ccc12 | i | i | nt | nt
N#Cc1c(-c2cccs2)nc(SCc2ccc(Cl)cc2)[nH]c1=O | i | 6.1 | i | 60% | CHO-K1 Tl ctr=4.4;KCNQ1 sel pot=18;KCNQ2 pot confirm=15;Kir2-1 sel=i;KCNQ2 W236L pot=i
S=c1nc(C2CCCCC2)n(-c2ccccc2)[nH]1 | i | 11 | i | 262% | CHO-K1 Tl ctr=42;KCNQ1 sel pot=i;KCNQ2 pot confirm=22;Kir2-1 sel=i;KCNQ2 W236L pot=i
CCOC(=O)[C@H]1NN=C(C(=O)OC)[C@@H]1c1ccccc1 | i | i | nt | nt
O=C(c1cccc(Cl)c1)C1CCCN(S(=O)(=O)c2ccccc2)C1 (configuration not stated) | i | nt | nt | nt
Cc1ccc2oc(C(=O)N(C)Cc3ccon3)c(C)c2c1 | i | i | nt | nt
CCOc1cc(CNCCc2ccc(S(N)(=O)=O)cc2)ccc1OCc1ccccc1 | i | nt | nt | nt
CS(=O)(=O)N(CC(=O)NCc1ccccc1)Cc1ccc(Cl)cc1 | i | nt | nt | nt
O=C(O)c1cccc(NC2=C(Cl)C(=O)c3ccccc3C2=O)c1 | -7.64 | i | 37.5% | i
O=C1CCC[C@@H]2[C@H]3CCC[N+]4([O-])CCC[C@@H](CN12)[C@@H]34 (some centres not stated) | i | i | nt | nt
CCOc1ccc(-c2nc3c(s2)CCc2onc(-c4ccc(OC)cc4)c2-3)cc1 | i | i | nt | nt
Cc1ccc(NC(=O)COc2ccc(CCO)cc2-n2nc3ccccc3n2)cc1C | i | nt | nt | nt
Cc1cc(C)cc(N(CC(=O)Nc2ccccc2-c2ccccc2)S(=O)(=O)c2ccccc2)c1 | i | nt | nt | nt
CC(=O)/C(C#N)=C1\NC(=O)C(Cc2ccc(C)c(C)c2)S1 (configuration not stated) | i | 7.2 | i | i | CHO-K1 Tl ctr=3.5;KCNQ1 sel pot=i;KCNQ2 pot confirm=i;Kir2-1 sel=i
Cc1onc(-c2ccccc2)c1C(=O)Nc1ccccc1NC(=O)c1c(-c2ccccc2)noc1C | i | nt | nt | nt
COc1cccc2sc(Nc3nc(-c4ccccn4)cs3)nc12 | i | 21.1 | i | i | CHO-K1 Tl ctr=i;KCNQ1 sel pot=i;KCNQ2 pot confirm=i;Kir2-1 sel=i;KCNQ2 W236L pot=i
COC(=O)c1ccc2c(=O)n(CCCCCC(=O)N3CCN(c4ccccc4)CC3)c(=O)[nH]c2c1 | i | i | nt | nt
Fc1ccc(-c2cc(C(F)(F)F)nc(-n3cncn3)n2)cc1 | i | 6.24 | i | i | CHO-K1 Tl ctr=i;KCNQ1 sel pot=i;KCNQ2 pot confirm=19.1;Kir2-1 sel=i;KCNQ2 W236L pot=i
O=C(CSc1nnc(-c2ccncc2)n1Cc1ccco1)OC1CCCCC1 | i | nt | nt | nt
O=C(N/N=C/c1ccc([N+](=O)[O-])cc1)c1cccs1 | i | nt | nt | nt
CCc1ccccc1NC(=O)NC(C)c1ccc2c(c1)OCO2 (configuration not stated) | i | i | nt | nt
OC(CNCC1CCCO1)Cn1c2ccccc2c2ccccc21 (configuration not stated) | i | nt | nt | nt
